PostGolgi yeast: phenotypic screen on post-Golgi transport, primary screen | inhibition, % at 10 µM | hit rate 0.9% among 98,000 | post-Golgi transport phenotypic cell assay | AID 739, 2007;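 note: yeast cells grown in 1536-well plates; yeast grown about 18 h at 30C before absorbance read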
GALR2 agonist: GALR2 receptor agonists, primary screen, cell-based; activation, % (test concentration not listed); hit rate 0.48% among 140,000; GALR2-expressing cells, agonist activation read-out; Galanin receptor type 2 (Homo sapiens), O43603; in the data active = activation above about 5%, passing the limit was not always enough;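 note: 0% = vehicle buffer wells and 100% = reference agonist at full effect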
Target sequence (O43603 whole entry, looked up): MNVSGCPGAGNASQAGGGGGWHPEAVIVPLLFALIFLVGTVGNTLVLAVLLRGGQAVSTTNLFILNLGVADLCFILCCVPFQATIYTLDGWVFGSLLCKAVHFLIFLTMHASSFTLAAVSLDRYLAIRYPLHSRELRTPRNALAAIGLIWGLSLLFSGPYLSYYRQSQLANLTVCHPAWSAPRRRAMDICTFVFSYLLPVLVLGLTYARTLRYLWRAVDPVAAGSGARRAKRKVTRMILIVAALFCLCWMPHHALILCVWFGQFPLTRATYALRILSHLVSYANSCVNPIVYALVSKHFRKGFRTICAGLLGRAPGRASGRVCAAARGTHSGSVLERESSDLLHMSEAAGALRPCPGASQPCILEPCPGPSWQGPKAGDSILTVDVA
S1P2 agonist: S1P2 receptor agonists, primary screen, cell-based; Sphingosine 1-phosphate receptor 2 (Homo sapiens), O95136; S1P2-expressing cell line, agonist reporter read-out; activation, % at 4.5 µM; hit rate 0.46% among 97,000; AID 729, 2007; in the data active = activation above about 16%;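 note: 0% = vehicle low control and 100% = maximal reference agonist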
S1P2 antag: human S1P2 receptor antagonists, primary screen, cell-based; Sphingosine 1-phosphate receptor 2 (Homo sapiens), O95136; cell-based S1P2 antagonist assay, inhibition at 5 uM; inhibition, % at 5 µM; hit rate 0.21% among 97,000; in the data active = inhibition above about 45%;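 note: CRE beta-lactamase reporter cells expressing human S1P2 stimulated with S1P; 0% = agonist at EC80 alone and 100% = agonist plus reference antagonist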
PostGolgi ctrl: growth inhibition of yeast control strain, primary screen, counter-screen for post-Golgi transport modulator project. efflux-deficient yeast background strain, growth absorbance A615, 16 h. inhibition, % at 10 µM. hit rate 5% among 98,000
GALR2 antag: GALR2 antagonists in receptor-expressing cells, primary screen. antagonist mode. hit rate 0.39% among 140,000. inhibition, % at 4 µM; in the data active = inhibition above about 27%;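 note: cells stimulated with galanin 1-16 at roughly its EC80; 0% = agonist challenge control and 100% = basal control without agonist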
Active calls of the source: *; x = no result given. Many of the other results were omitted from the sample, so hits are more common in it than they were. Cut-off read from the data, not from the text of the source, unless noted: active = inhibition above about 30%; inactive = the rest.

SMILES	PostGolgi yeast	GALR2 agonist	S1P2 agonist	S1P2 antag	PostGolgi ctrl	GALR2 antag
Cc1c(C)n(CC(O)CN2C(=O)c3ccccc3S2(=O)=O)c2ccccc12 (configuration not stated)	2.2	-1.3	-5.5	-2.2	33.2*	-11.4
CC(=O)COC(=O)c1cccc(N2C(=O)C3C4C=CC(C4)C3C2=O)c1 (configuration not stated)	2.7	-1.2	x	x	31.4*	1.4
CSCCC(Nc1ncnc2ccc(Br)cc12)C(=O)O (configuration not stated)	-9.3	-2.6	-4.9	-12.9	7.1	4.1
Cn1c(SCC(=O)N2CCOCC2)nnc1-c1cnccn1	2.9	-2.5	-3.2	-2.3	4.2	-4.4
COc1cc(C2C(Oc3ccccc3C)C(=O)N2Cc2ccc(F)cc2)cc(OC)c1OC (configuration not stated)	x	-1.0	x	x	x	-3.0
Cc1nn(C(C)(C)C)c(OC(=O)c2ccco2)c1Sc1ccccc1	3.8	-3.6	-12.4	24.2	35.5*	8.4
N=c1c2c(-c3ccccc3)c(-c3ccccc3)n(Cc3ccccc3)c2ncn1CCO	22.8	1.7	-4.5	16.1	18.1	-24.6
CN(C(=O)Cc1noc2ccccc12)c1ccccc1	x	-1.8	x	x	x	-1.1
O=C(c1ccccc1)c1ccccc1N/C=C/c1nnnn1-c1ccccc1	-0.6	-3.3	-6.0	13.6	34.6*	-2.4
CCOc1ccc(OCC)c(NC(=O)C2CCCN2S(=O)(=O)c2cccc3cccnc23)c1 (configuration not stated)	5.8	0.6	-8.2	-18.4	26.7	-8.1
COc1ccc(CN2CC(C(=O)NCCCN3CCOCC3)CC2=O)cc1 (configuration not stated)	-4.8	-1.8	-1.9	12.9	34.5*	-4.0
O=C(c1ccc(COc2ccccc2Cl)o1)N1CCN(c2ccccc2)CC1	-12.2	-1.8	-2.6	-8.0	46.2*	-18.2
COCCCNC(=S)N(Cc1cccnc1)Cc1ccc(OC)c(OC)c1	x	-2.1	x	x	x	8.1
Cc1nn(Cc2c(F)c(F)c(F)c(F)c2F)c(C)c1NC(=O)c1ccc(COc2ccccc2Cl)cc1	1.1	-0.1	-7.8	-8.6	-1.5	-9.5
Clc1ccc(N2N=C(c3cccs3)CC2c2ccco2)cc1 (configuration not stated)	-0.7	70.1*	101.9*	-78.3	11.7	-4.8
COc1ccc(NC(=O)c2onc(C)c2Cl)cc1OC	2.2	-1.6	-2.0	-5.6	33.8*	1.0
Cc1cc(C)cc(NC(N)=S)c1	x	-1.2	x	x	x	2.9
CCOc1ccc(NC(=O)c2ccco2)c([N+](=O)[O-])c1	x	0.1	x	x	x	6.9
Cc1cccc(C)c1C(=NCCCN(C)C)c1ccccc1	x	-1.6	x	x	x	-9.7
Cc1ccccc1NC(=O)c1nc[nH]c1C(=O)NCc1ccccc1	5.8	-0.7	-1.6	0.4	53.3*	0.1
CC(=O)N(/N=C1\Sc2ccccc2C1=O)c1ccc(C)cc1C	-6.7	-1.2	-4.5	-15.8	48.4*	13.3
O=C(CSc1nnc(-c2ccccn2)n1Cc1ccco1)c1ccc(Cl)cc1	9.4	-1.5	-4.5	-2.5	20.3	-3.6
COc1ccc(N2C(=O)CC(NCc3ccc(F)cc3)C2=O)cc1 (configuration not stated)	x	-0.7	-2.3	-5.4	x	-1.4
C=CCN1C(=O)C(CC(=O)Nc2ccccc2)SC1=Nc1ccc(S(N)(=O)=O)cc1 (configuration not stated)	7.2	-1.5	-8.4	21.4	-3.4	1.4
Cc1cccc(N2CCN(C(=O)Cc3ccc(Br)cc3)CC2)c1C	17.5	-0.4	-3.2	-6.7	46.3*	-1.9
SMILES	PostGolgi yeast	GALR2 agonist	S1P2 agonist	S1P2 antag	PostGolgi ctrl	GALR2 antag
CCOC(=O)N1CCC(Nc2c(NCCCOC)c(=O)c2=O)CC1	9.4	-0.7	-9.1	-1.8	47.4*	-1.5
COc1ccc(C(=O)Nc2cc(OC)ccc2OC)cc1	-4.3	-1.4	-1.6	-6.3	2.3	3.4
COc1cc2ccccc2cc1C(=O)Nc1ccccc1N1CCN(S(C)(=O)=O)CC1	19.2	-1.8	-3.7	38.9	37.9*	8.2
COc1cc(CNCc2ccccn2)ccc1OCc1ccc(Cl)cc1Cl	3.4	0.6	-4.4	9.3	48.6*	3.3
Cc1nonc1C(=O)N/N=C/c1cccc(O)c1	x	-2.0	x	x	x	-9.9
Cc1cc(C)c(O)c(-c2cc(C(=O)NCc3ccccc3)[nH]n2)c1	-16.1	-2.2	-2.5	-8.9	31.5*	-2.4
Cc1cc2cc(CNC(=S)Nc3ccc(OC(F)(F)F)cc3)ccc2[nH]1	x	-0.6	x	x	x	1.8
CC(C)(C)c1ccc(OCCNC(=O)Cc2ccc(F)cc2)cc1	x	-0.9	x	x	x	6.4
O=C(COc1cccc2cccnc12)N1CCc2ccccc2C1	-2.8	1.6	-0.3	13.0	-2.6	1.2
CCn1c(SCC(=O)NCCc2ccccc2)nnc1-c1cccs1	7.8	-1.7	-3.9	17.2	8.5	1.3
Clc1cc(Sc2ccc(Br)cc2)nnc1-c1ccccc1	-8.2	-1.3	5.4	-7.7	65.1*	10.5
Cc1noc2ncnc(Sc3ccccc3Cl)c12	8.1	-1.7	-7.8	55.3*	15.2	10.0
CC(C)n1c(SCC(=O)N2c3ccccc3Sc3ccccc32)nc2c1c(=O)n(C)c(=O)n2C	21.1	-3.4	0.0	-18.8	38.5*	0.0
Cc1ccc2c(CSc3nc4nc(C)cc(C)n4n3)cc(=O)oc2c1	-5.5	3.5	14.0	-34.1	2.4	-10.6
C/C(=N\NC(=O)CSCc1ccc(Cl)cc1)c1ccc2c(c1)OCCO2	2.5	-1.2	-5.4	2.4	31.4*	0.5
O=[N+]([O-])c1ccc(NC(=S)NCCc2ccc(Cl)cc2)cc1	106.0*	-0.5	3.7	4.4	92.2*	-6.5
CCn1cnc2sc(C)c(C)c2c1=O	11.8	-0.8	-6.5	-2.8	31.7*	-5.5
C(=C\c1ccccc1)/CSc1nnc(-c2ccccc2)n1Cc1ccco1	-3.3	-1.7	53.0*	-10.3	29.0	-3.2
N#Cc1c(NC(=O)c2ccc(Cn3cc(Br)cn3)o2)sc2c1CCCCC2	2.0	-0.5	-1.0	15.1	35.0*	-3.9
Cc1ccc(Cn2c(Sc3nnc(C)s3)nc3c2c(=O)[nH]c(=O)n3C)cc1	-2.0	-4.3	-3.6	-3.1	1.6	6.1
O=c1[nH]c(SCc2ccccc2Cl)nc2c1CCCC2	-2.6	0.0	-5.5	7.9	10.2	-6.9
COc1ccc(/C=C/C(=O)Nc2cccc(N3CCOCC3)c2)cc1OC	x	0.6	x	x	x	3.7
COc1cc(CNCc2ccccn2)ccc1OCC(N)=O	-0.8	-1.7	-1.1	18.1	29.8	2.8
O=C(NC(Nc1ncc(S(=O)(=O)c2ccc([N+](=O)[O-])cc2)s1)(C(F)(F)F)C(F)(F)F)c1ccc(Cl)cc1	17.9	-3.2	-6.4	47.1*	-0.6	15.7
Cc1ccc(C)n1N1C(=O)/C(=C\c2ccc(Cl)cc2)SC1=S	39.8*	-0.6	-5.1	-9.3	38.7*	2.0

Screens deposited in PubChem BioAssay by several laboratories.
